# Active and inactive are the calls of the source. Cut-off read from the data, not from the text of the source, unless noted: active = inhibition above about 80%; inactive = the rest.
# Experiments:
# [1] = galactose survival enhancers in mitochondrial complex I cybrids – cell-based, galactose medium, ATP luminescence, primary screen (AID 1645843;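 active = z-score of at least 1.8 in each of two replicates, scored against plate mean and spread of sample wells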;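 note: positive z means more ATP and so rescue of galactose-driven cybrid death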); settings: complex I mutant cybrid cells, 72 h, stronger effect = higher value
# [2] = growth inhibition, single agent or in combination, cell-based, chromothripsis tumors, cisplatin or BGB combos (AID 1671449); settings: LFS_MB_P medulloblastoma cells;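 note: cells exposed for 96 hours; 0% = vehicle DMSO and 100% = killing by high DMSO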
# [3] = growth inhibition, single agent and combos, cell-based, chromothripsis tumors, cisplatin or BGB combos (AID 1671450); settings: HDN33 neuroblastoma cells, stronger effect = higher value;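 note: cells exposed to compound for four days; 0% = vehicle DMSO and 100% = cell killing by high DMSO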
# [4] = growth inhibition, single agents and combos, ICB984, cell-based, cisplatin or BGB combos, synergistic combos for chromothripsis tumors (AID 1671451; call rule not given here;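 note: cells exposed for 96 hours before readout; 0% = vehicle DMSO and 100% = killing by high DMSO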); settings: ICB984 medulloblastoma cells, drug combinations, stronger effect = higher value
# [5] = growth inhibition, single agents and combos, LFS_MB_1R, cell-based, cisplatin or BGB combos, synergistic combos for chromothripsis tumors (AID 1671452); settings: LFS_MB_1R medulloblastoma cells, stronger effect = higher value;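 note: cells exposed for 96 hours before readout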
# [6] = growth inhibition, single agents and combos, HTB85, cell-based, BGB or cisplatin IC20 combos, synergistic combos for chromothripsis tumors (AID 1671453); settings: HTB85 osteosarcoma cells, drug combinations, stronger effect = higher value;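 note: cells exposed for 96 hours before readout; 0% = vehicle DMSO and 100% = high DMSO killing control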
# [7] = growth inhibition, single agents and combos, CRL2098, cell-based, BGB or cisplatin IC20 combos, synergistic combos for chromothripsis tumors (AID 1671454); settings: CRL2098 osteosarcoma cells, drug combinations, stronger effect = higher value;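 note: cells exposed for 96 h before readout; 0% = vehicle DMSO and 100% = killing by high DMSO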
# [8] = growth inhibition, single agents and combos, HD-MB03, cell-based, BGB or cisplatin IC20 combos, synergistic combos for chromothripsis tumors (AID 1671455; in the data active = inhibition above about 83%;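 note: 0% = vehicle DMSO and 100% = high DMSO as cytotoxic control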); settings: HD-MB03 medulloblastoma cells, stronger effect = higher value
# [9] = growth inhibition, single agents and combos, UWB1.289, cell-based, BGB or cisplatin combos, synergistic combos for chromothripsis tumors (AID 1671456); settings: UWB1.289 ovarian carcinoma cells, stronger effect = higher value;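 note: cells exposed to compound for four days; 0% = vehicle DMSO and 100% = killing by high DMSO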
# [10] = growth inhibition, single agents and combos, LFS_MB_2R, cell-based, cisplatin combos, synergistic combos for chromothripsis tumors (AID 1671457); settings: LFS_MB_2R medulloblastoma cells, stronger effect = higher value;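 note: cells exposed to compound for four days before readout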
# [11] = growth inhibition, MDA-MB-436, cell-based, BGB or cisplatin combos, synergistic combos for chromothripsis tumors (AID 1671458; call rule not given here;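 note: cells exposed for 96 hours; 0% = vehicle DMSO and 100% = killing by high DMSO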); settings: MDA-MB-436 breast carcinoma growth inhibition, drug combinations, stronger effect = higher value
# [12] = UWB1.289_BRCA1 ovarian cancer growth, cell-based, BGB or cisplatin combinations (AID 1671459); settings: UWB1.289 BRCA1 ovarian carcinoma, drug combinations, stronger effect = higher value
# [13] = drug combination toxicity in non-malignant astrocytes – cell-based, BGB or cisplatin IC20 combos, cytotoxicity control for chromothriptic childhood tumor combination screen (AID 1671460); settings: Human astrocytes, viability inhibition, drug combinations, at 0.5 µM, stronger effect = higher value;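 note: cells exposed to compounds for 96 hours before viability readout; 0% = vehicle and 100% = killing control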
# [14] = BT084 cell growth, single and combined drugs, ICGC_MB145, cisplatin and BGB IC40 combos (AID 1671461); settings: BT084 medulloblastoma cells, drug combinations, stronger effect = higher value;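 note: cells exposed to drugs for 96 hours; 0% = vehicle DMSO and 100% = high DMSO full killing control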
# [15] = RCMB18 cell growth, single agent and combined, cisplatin and BGB IC40 combos (AID 1671462); settings: RCMB18 medulloblastoma cells, stronger effect = higher value;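 note: cells exposed to compound for four days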
# [16] = CRL1545 cell growth, single agent and combined, cisplatin and BGB IC20 combos (AID 1671464); settings: CRL1545 osteosarcoma cells, stronger effect = higher value;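 note: cells exposed to compound for 96 hours before readout; 0% = vehicle DMSO and 100% = high DMSO killing control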
# [17] = at 0.5 µM, stronger effect = higher value
# [18] = measured here: combination with BGB IC20, at 0.005 µM
# [19] = measured here: combination with BGB IC40, at 0.005 µM
# [20] = measured here: combination with BGB IC40, at 0.05 µM
# [21] = measured here: combination with cisplatin, at 0.5 µM, stronger effect = higher value
# [22] = measured here: combination with cisplatin, at 5 µM, stronger effect = higher value
# [23] = measured here: with BGB IC20 combination, at 0.5 µM
# [24] = measured here: with cisplatin IC20 combination, at 0.5 µM
# [25] = measured here: 5 uM single agent, at 5 µM
# [26] = measured here: combination with cisplatin, at 0.5 µM
# [27] = measured here: combination with cisplatin, at 5 µM
# [28] = measured here: with BGB IC20, at 0.5 µM
# [29] = measured here: with BGB IC20, at 5 µM
# [30] = measured here: with cisplatin IC20, at 0.5 µM
# [31] = measured here: with cisplatin IC20, at 5 µM
# [32] = measured here: combination with BGB at IC20, at 0.5 µM
# [33] = measured here: combination with cisplatin at IC20, at 0.5 µM
# [34] = measured here: combo with BGB at IC20, at 0.5 µM
# [35] = measured here: combo with cisplatin at IC20, at 0.5 µM
# [36] = measured here: inhibition with BGB combination, at 0.05 µM
# [37] = measured here: inhibition with cisplatin combination, at 0.05 µM
# [38] = measured here: BGB combination, at 0.5 µM
# [39] = measured here: BGB combination, at 5 µM
# [40] = measured here: cisplatin combination, at 0.5 µM
# [41] = measured here: cisplatin combination, at 5 µM
# [42] = BGB combination, concentration series, at 5 µM
# [43] = cisplatin combination, concentration series, at 5 µM
# [44] = measured here: combo with BGB IC20
# [45] = measured here: combo with cisplatin IC20
# [46] = cisplatin combination, at 0.5 µM
# [47] = measured here: BGB IC40 combination 0.05 uM, at 0.05 µM
# [48] = measured here: BGB IC40 combination, at 0.05 µM
structure (smiles),measurement,setting,value
CC(=O)N1CCC(NCCOc2c(C)cccc2Cl)CC1,z-score,[1],-0.35 (inactive)
CN(CC1Cc2ccccc2O1)C(=O)Nc1nc(-c2ccccc2)ns1 (stereo not drawn),z-score,[1],1.98 (inactive)
O=C(CCCCCCC(=O)NO)NO,inhibition,[2]; [17],-16.3% (inactive)
same,inhibition,[2]; [18],3.43%
same,inhibition,[2]; [19],-7.94%
same,inhibition,[2]; [20],-3.7%
same,inhibition,[2]; [21],-17.1%
same,inhibition,[2]; [22],37.5%
same,inhibition,"[3]; BGB combo, at 5 µM",16.4%
same,inhibition,[3]; at 0.5 µM,-16.1% (inactive)
same,inhibition,"[3]; cisplatin combo, at 5 µM",-6.26%
same,inhibition,[3]; [23],-13.7%
same,inhibition,[3]; [24],-21.3%
same,inhibition,"[3]; single agent, at 5 µM",-0.771%
same,inhibition,"[4]; BGB IC20 combo, at 0.005 µM",-20.4%
same,inhibition,"[4]; BGB IC40 combo, at 0.005 µM",-41.1%
same,inhibition,"[4]; BGB IC40 combo, at 0.05 µM",-25.8%
same,inhibition,[4]; at 0.5 µM,-27% (inactive)
same,inhibition,"[4]; cisplatin combo, at 0.05 µM",-30.8%
same,inhibition,"[4]; cisplatin combo, at 0.5 µM",-31.2%
same,inhibition,"[4]; cisplatin combo, at 5 µM",-49.1%
same,inhibition,[4]; [25],-5.09%
same,inhibition,[5]; at 0.5 µM,-25% (inactive)
same,inhibition,[5]; [20],-41%
same,inhibition,[5]; [26],-39.7%
same,inhibition,[5]; [27],-49.3%
same,inhibition,[6]; at 0.5 µM,-16.4% (inactive)
same,inhibition,[6]; [28],-21.4%
same,inhibition,[6]; [29],7.58%
same,inhibition,[6]; [30],-13.1%
same,inhibition,[6]; [31],-1.96%
same,inhibition,"[6]; single agent, at 5 µM",8.05%
same,inhibition,[7]; at 0.5 µM,-49.2% (inactive)
same,inhibition,[7]; [32],-52%
same,inhibition,[7]; [33],-0.415%
same,inhibition,[8]; at 0.5 µM,-7.45% (inactive)
same,inhibition,[8]; [34],-12.8%
same,inhibition,[8]; [35],-0.883%
same,inhibition,[9]; at 0.5 µM,-11.1% (inactive)
same,inhibition,[9]; [36],12.4%
same,inhibition,[9]; [37],-20.9%
same,inhibition,[10]; at 0.5 µM,7.53% (inactive)
same,inhibition,[10]; [26],-13.9%
same,inhibition,[10]; [27],4.86%
same,inhibition,[11]; at 0.5 µM,-5.23% (inactive)
same,inhibition,[11]; [38],0.608%
same,inhibition,[11]; [39],5.89%
same,inhibition,[11]; [40],-7.76%
same,inhibition,[11]; [41],14.4%
same,inhibition,[12]; [42],21.1%
same,inhibition,[12]; at 0.5 µM,-7.22% (inactive)
same,inhibition,[12]; [43],38.6%
same,inhibition,[13],-7.15% (inactive)
same,inhibition,[13]; [44],-3.26%
same,inhibition,[13]; [45],-13%
same,inhibition,[14]; at 0.5 µM,-7.26% (inactive)
same,inhibition,[14]; [46],-13%
same,inhibition,"[14]; cisplatin combination, at 5 µM",18.3%
same,inhibition,[14]; [47],-15.2%
same,inhibition,"[14]; single agent, at 5 µM",28.5%
same,inhibition,[15]; at 0.5 µM,-4.15% (inactive)
same,inhibition,"[15]; cisplatin combo, at 5 µM",6.83%
same,inhibition,[15]; [48],-1.04%
same,inhibition,[15]; [26],-1.18%
same,inhibition,"[15]; single agent, at 5 µM",-14.5%
same,inhibition,[16]; at 0.5 µM,-30.5% (inactive)
same,inhibition,[16]; [23],-55.7%
same,inhibition,[16]; [24],-17.9%
same,inhibition,"[16]; single agent, at 0.05 µM",-50.7%
same,inhibition,"[16]; single agent, at 5 µM",-1.16%
CC(C)C(=O)SCCCCCCC(=O)Nc1nc(-c2ccccc2)cs1,inhibition,[2]; [17],-25.8% (inactive)
same,inhibition,[2]; [18],-14.6%
same,inhibition,[2]; [19],-57.5%
same,inhibition,[2]; [20],-33.9%
same,inhibition,[2]; [21],-38.9%
same,inhibition,[2]; [22],85.2%
same,inhibition,"[3]; BGB combo, at 5 µM",48.9%
same,inhibition,[3]; at 0.5 µM,6.91% (inactive)
same,inhibition,"[3]; cisplatin combo, at 5 µM",45.1%
same,inhibition,[3]; [23],1.56%
same,inhibition,[3]; [24],14.6%
same,inhibition,"[3]; single agent, at 5 µM",57.6%
same,inhibition,"[4]; BGB IC20 combo, at 0.005 µM",16.1%
same,inhibition,"[4]; BGB IC40 combo, at 0.005 µM",-25.2%
same,inhibition,"[4]; BGB IC40 combo, at 0.05 µM",31.3%
same,inhibition,[4]; at 0.5 µM,-31.1% (inactive)
same,inhibition,"[4]; cisplatin combo, at 0.05 µM",28%
same,inhibition,"[4]; cisplatin combo, at 0.5 µM",-33.4%
same,inhibition,"[4]; cisplatin combo, at 5 µM",-7.7%
same,inhibition,[4]; [25],4.47%
same,inhibition,[5]; at 0.5 µM,-22% (inactive)
same,inhibition,[5]; [20],-72.1%
same,inhibition,[5]; [26],-44.8%
same,inhibition,[5]; [27],68.5%
same,inhibition,[6]; at 0.5 µM,-4.36% (inactive)
same,inhibition,[6]; [28],2.11%
same,inhibition,[6]; [29],19%
same,inhibition,[6]; [30],-21.4%
same,inhibition,[6]; [31],38.3%
same,inhibition,"[6]; single agent, at 5 µM",22.2%
same,inhibition,[7]; at 0.5 µM,-30.2% (inactive)
same,inhibition,[7]; [32],-44.3%
same,inhibition,[7]; [33],-19.3%
same,inhibition,[8]; at 0.5 µM,4.11% (inactive)
same,inhibition,[8]; [34],5.74%
same,inhibition,[8]; [35],11.7%
same,inhibition,[9]; at 0.5 µM,5.55% (inactive)
same,inhibition,[9]; [36],-30.6%
same,inhibition,[9]; [37],-3.57%
same,inhibition,[10]; at 0.5 µM,-13.4% (inactive)
same,inhibition,[10]; [26],-25.2%
same,inhibition,[10]; [27],54.7%
same,inhibition,[11]; at 0.5 µM,-7.93% (inactive)
same,inhibition,[11]; [38],-9.46%
same,inhibition,[11]; [39],10.2%
same,inhibition,[11]; [40],-23.5%
same,inhibition,[11]; [41],18.2%
same,inhibition,[12]; [42],37.8%
same,inhibition,[12]; at 0.5 µM,9.48% (inactive)
same,inhibition,[12]; [43],66.2%
same,inhibition,[13],31.1% (inactive)
same,inhibition,[13]; [44],34.6%
same,inhibition,[13]; [45],18.5%
same,inhibition,[14]; at 0.5 µM,-9.26% (inactive)
same,inhibition,[14]; [46],-8.48%
same,inhibition,"[14]; cisplatin combination, at 5 µM",42.4%
same,inhibition,[14]; [47],-39.7%
same,inhibition,"[14]; single agent, at 5 µM",71.8%
same,inhibition,[15]; at 0.5 µM,-9.74% (inactive)
same,inhibition,"[15]; cisplatin combo, at 5 µM",41%
same,inhibition,[15]; [48],12.2%
same,inhibition,[15]; [26],-9.58%
same,inhibition,"[15]; single agent, at 5 µM",36.3%
same,inhibition,[16]; at 0.5 µM,33.1% (inactive)
same,inhibition,[16]; [23],24.9%
same,inhibition,[16]; [24],36.2%
same,inhibition,"[16]; single agent, at 0.05 µM",0.931%
same,inhibition,"[16]; single agent, at 5 µM",46.6%
